Experimental findings from publication PMC4552634, “A New Set of Chemical Starting Points with Plasmodium falciparum Transmission-Blocking Potential for Antimalarial Drug Discovery” (PLoS ONE, 2015) are described below.

Screen size: about 13,000 compounds; about 3,200 (25%) showed an effect of 50% or more. Some of the results follow.

The experiment has as its system P. falciparum stage V gametocytes. Also on record: BacTiter-Glo ATP luminescence viability of purified stage V gametocytes in 384-well plates, per cent inhibition versus DMSO. The conditions noted are these: 48 h, 5 µM; inhibitor.
A word on the % Inhibition: it is the relative decrease from the control value, in per cent. Take `CCOc1cc(C(=O)N[C@@H](Cc2ccccc2)[C@H](O)CNCc2cc(OC)cc(OC)c2)cc(N2CCCC2=O)c1` [TCMDC-134571]: the “% Inhibition” value is reported as -29.57%.

Consider `Cc1cccc2sc(N(CCCn3ccnc3)C(=O)C=Cc3cccs3)nc12` [TCMDC-124929], for which the “% Inhibition” value is recorded as 30.83%. Next, `Cc1ccc(S(=O)(=O)n2cc(-c3ccnc(N)c3)c3cc(Br)cnc32)cc1` [TCMDC-134306]: -5.282%; `O=[N+]([O-])c1ccc2c(-c3ccccc3)c(-c3ccccc3)n(O)c2c1` [TCMDC-137050]: 9.077%; `O=C(Nc1ccc(-c2nc3ccccc3[nH]2)cc1)c1ccc(N2CCOCC2)c([N+](=O)[O-])c1` [TCMDC-124372]: -1.163%. Next, `COc1ccc2c(NN=Cc3cccnc3)ccnc2c1` [TCMDC-142029]: 1.197%; `COc1ccc(C2C(C(=O)OC3CCCC3)=C(C)NC3=C2C(=O)CCC3)cc1Br` (stereo not shown) [TCMDC-124211]: -24.26%; `COc1ccc2nccc([C@@H](O)CN3CCC(NCc4ccc5c(c4)NC(=O)CS5)CC3)c2c1` [TCMDC-141058]: 3.469%. On to `C/C=C/C=C/C1=NCCc2cc(OCCC)ccc21` [TCMDC-137442], for which the “% Inhibition” value came to 112.8%. Turning to `COc1ccc(CCNC(=O)c2cc(C)ccc2O)cc1-c1ccc(C(C)(C)C)cc1` [TCMDC-136184], the “% Inhibition” value worked out at 6.315%.

For `FC(F)(F)c1ccc2nc(-c3cccc(-c4ccc(CNCCc5ccncc5)cc4)c3)[nH]c2c1` [TCMDC-132845], the “% Inhibition” value is reported as -28.78%. Next, `O=C(Nc1cc(Cl)cc(Cl)c1)c1cc(Cl)c(=O)n(Cc2ccc(Cl)cc2)c1` [TCMDC-123810]: 18.7%. Then `COc1ccc(NC(=O)Nc2ccc(-c3ccncc3)c(Cl)c2)cc1N1CCN(C)CC1` [TCMDC-139134], with -28.75%; and `CCOC(=O)c1cc(Cl)ccc1OCCCON1C(N)=NC(N)=NC1(C)C` [TCMDC-131705], with -0.9845%; and `COc1cc(CN2CCC(C(=O)Nc3ccc(-c4cccc(C)c4)cc3)CC2)ccc1O` [TCMDC-124633], with 46.38%.

Turning to `COc1cc2nc(NCCc3ccccc3)nc(NCc3ccc(C#N)cc3)c2cc1OC` [TCMDC-135300], the “% Inhibition” value was 97.53%. As for `Oc1ccc(CC2CCCN(c3nc(NCCCOc4ccccc4-c4ccccc4)nc(N4CCNCC4)n3)C2)cc1` (stereo not shown) [TCMDC-134279], the “% Inhibition” value is given as 106%. Next, `O=C(Nc1cccc2ccccc12)N1CCc2cc3nccc(N4CCN5CCC[C@H]5C4)c3cc21` [TCMDC-140051]: -22.56%; `Cc1cc(N[C@@H](Cc2ccccc2)C(=O)NCc2cccc(F)c2)nc(NCCCOC(C)C)n1` [TCMDC-134822]: 52.41%. Next, `Cc1cc(NCCC(=O)NCCOc2ccccc2)nc(NCCc2ccccc2)n1` [TCMDC-134771]: 71.03%; `COc1cc2nc(NCCn3cccn3)nc(NCCc3ccccc3)c2cc1OC` [TCMDC-135472]: 50.26%. Next, `COc1ccccc1N(C)CCNc1cc(C)nc(Nc2ccccc2)n1` [TCMDC-133455]: -20.01%; `COc1ccc2nccc([C@@H](O)CN3CCC(NC(=O)[C@@H]4Cc5ccccc5CN4C(=O)OC(C)(C)C)CC3)c2c1` [TCMDC-141035]: 29.65%.

As to `CCOc1cc(C(=O)N[C@@H](Cc2ccccc2)[C@H](O)CNCc2cc(OC)cc(OC)c2)cc(N2CCCS2(=O)=O)c1` [TCMDC-134573], the “% Inhibition” value is 6.074%. Take `CC(NC(C)(C)C)C(O)c1ccc(Cl)c(C(F)(F)F)c1` (stereo not shown) [TCMDC-137910]: the “% Inhibition” value was -2.927%. Then `CC(C)C[C@@H](C(=O)Nc1ccc(Cc2ccc(NC(=O)[C@H](CC(C)C)N(C)C(=O)OC(C)(C)C)cc2)cc1)N(C)C(=O)OC(C)(C)C` [TCMDC-131871], with 6.615%; and `Cc1cc(NC(=O)c2cccs2)ccc1OC1CCN(Cc2ccc(F)cc2)CC1` [TCMDC-133743], with 2.358%; and `O=C(NC1CCN(Cc2ccccc2)CC1)c1ccc(CNC2CCN(Cc3ccccc3)CC2)cc1` [TCMDC-140787], with 27.85%.

Turning to `COc1ccc2nccc([C@@H](O)CN3CCC(NCc4cnc5snnc5c4)C(F)C3)c2c1` (stereo partly shown) [TCMDC-141752], the “% Inhibition” value worked out at 25.48%.

Regarding `Cc1cc(C)c(CON2C(N)=NC(N)=NC2(C)C)cc1C` [TCMDC-131652], the “% Inhibition” value is -5.978%. As to `O=C(NCc1ccc(F)cc1)Nc1ccc(-c2cccc(-c3nc4ccc(F)cc4[nH]3)c2)cc1` [TCMDC-133304], the “% Inhibition” value is -35.38%.

Take `C=CCOc1ccc(C2C(C(=O)OC)=C(C)NC3=C2C(=O)c2ccccc23)cc1OC` (stereo not shown) [TCMDC-125383]: the “% Inhibition” value is -17.47%. Next, `Cc1cccc2nc(-c3ccc(-c4cccc(CNCc5ccccc5)c4)s3)[nH]c12.O=C(O)C(F)(F)F` [TCMDC-132703]: -30.5%. Then `CC(C)c1ccc(CN2CCCCC(NC(=O)c3cc(-c4ccccc4Cl)cs3)C2)cc1` (stereo not drawn) [TCMDC-134464], with -27.61%. Then `COc1ccc2[nH]cc(C3CCN(CCCCNC(=O)c4ccc(NC(=O)c5ccc(Cl)cc5)cc4)CC3)c2c1` [TCMDC-138328], with -10.4%; and `Cn1nccc1C(=O)NCCNCc1ccc(-c2ccc(-c3nc4ccccc4[nH]3)s2)cc1.O=C(O)C(F)(F)F` [TCMDC-133004], with -2.407%; and `COc1cccc(CN2CCCC(OC(c3ccccc3)c3ccccc3)C2)c1O` (stereo not shown) [TCMDC-136385], with -25.83%. On to `NC(=O)c1cnc2ccc(-c3cncs3)cc2c1Nc1ccc(F)c(Cl)c1` [TCMDC-138566], for which the “% Inhibition” value is 50.74%. Then `CCCN(Cc1nnc(-c2cccs2)o1)C(=O)CSc1nnnn1-c1cc(C)cc(C)c1` [TCMDC-125265], with 15.05%; and `OC(COc1ccccc1-c1nc2ccccc2o1)CN1CCCN(CCc2ccccc2)CC1` (stereo not shown) [TCMDC-141430], with 28.2%. Next, `O=C(Cn1c2ccccc2c(=O)c2ccc(Cl)cc21)Nc1ccc(C(F)(F)F)cc1` [TCMDC-125568]: 64.99%. With `O=C(Nc1ccsc1C(=O)NC1CCCCC1)c1ccc(F)cc1` [TCMDC-123789], the “% Inhibition” value is -7.21%.

For the compound `CC(C)CN1CCC(COc2ccc3ncn(-c4cc(O[C@H](C)c5ccccc5C(F)(F)F)c(C(N)=O)s4)c3c2)CC1` [TCMDC-135856], the “% Inhibition” value is on record as 86.18%.
